Results published in PubChem BioAssay AID652010 (The Scripps Research Institute Molecular Screening Center, 2013).
The whole screen tested about 370,000 compounds, of which about 4,100 (1.1%) were called active. For the sample, actives were picked, then their nearest neighbours and some compounds at random. Values without a mark were called inactive.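 Rule for the calls: active = inhibition above the mean over all tested compounds plus 3 SD (cut at about 3.6% in these data); inactive = the rest.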

Experiment: relief of DAX-1 repression of SF-1 activity – cell-based, luminescence, SF-1 (NR5A1), full-length DAX-1, primary screen (AID 652010);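 note: 0% = DAX-1 cells with DMSO and 100% = cells lacking DAX-1 with DMSO; higher inhibition means more luminescence from relief of DAX-1 repression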
Details: HEK293T StAR-luciferase reporter, SF-1/DAX-1 repression relief; at 6.8 µM; active compounds read high

Question: With `O=C(Cn1cnc([N+](=O)[O-])n1)NCCc1ccccc1` as the compound, how does the inhibition read?
Answer: -0.33%

Question: With `CCCCNc1cccc2c1S(=O)(=O)N[C@@H](C)CO2` as the compound, how does the inhibition read?
Answer: -0.56%

Question: For `COc1ccc(N2CCN(CCNS(=O)(=O)c3ccc(Cl)s3)CC2)cc1`, which inhibition is on record?
Answer: -1.29%

Question: Which inhibition does the source give for `COc1ccc(CCOC2OC(CO)C(OC(=O)/C=C/c3ccc(O)c(OC)c3)C(O[C@H]3O[C@@H](C)[C@H](O)[C@@H](O)[C@H]3O)C2O)cc1O` (some centres not stated) here?
Answer: 4.55% (active)

Question: For `O=C(Nc1ccccc1)Nc1nnc(COc2ccccc2F)s1`, which inhibition is on record?
Answer: 0.16%

Question: With `Cc1ccccc1N1CCN(CC(=O)NCc2ccc(Cl)cc2)CC1` as the compound, how does the inhibition read?
Answer: -0.26%

Question: For `O=C(O)c1ccc(N/N=C/c2cn(-c3ccccc3)nc2-c2cccs2)cc1`, which inhibition is on record?
Answer: 6.23% (active)

Question: For `CCN(CC)CCN(C(=O)c1ccc(N2C(=O)CCC2=O)cc1)c1nc2cc3c(cc2s1)OCO3`, which inhibition is on record?
Answer: 1.06%

Question: With `Nc1nc2c(ncn2[C@@H]2O[C@H](CNCc3ccc(OCCCN4CCOCC4)cc3)[C@@H](O)[C@H]2O)c(=O)[nH]1` as the compound, how does the inhibition read?
Answer: 1.17%

Question: With `CC(=O)c1cc(C#N)c(SCC(=O)Nc2nccs2)nc1C` as the compound, how does the inhibition read?
Answer: 0.62%

Question: For `O=C(OC12CCCN(C1)/C(=C/c1ccccc1)C2)c1ccco1` (configuration not stated), which inhibition is on record?
Answer: 0.04%

Question: With `CN1OC[C@@H]2CN(C(=O)c3ccc(-c4ccccc4)cc3)[C@H](c3ccc(-c4cccc(F)c4)cc3)C[C@@H]21` as the compound, how does the inhibition read?
Answer: -1.11%

Question: With `COc1ccc(-n2c(SCC(=O)Nc3ccccc3-c3ccccc3)nnc2-c2cccnc2)cc1` as the compound, how does the inhibition read?
Answer: -1.84%

Question: For `O=C(COC(=O)CNC(=O)c1ccccc1F)NCC(F)(F)F`, which inhibition is on record?
Answer: -0.62%

Question: With `Cc1ccc(C(=O)N(Cc2ccccn2)CC2CCCO2)cc1` (configuration not stated) as the compound, how does the inhibition read?
Answer: 0.03%

Question: Which inhibition does the source give for `Cc1ccccc1Nc1nc(N)nc(COC(=O)CCC(=O)c2ccc(F)cc2)n1` here?
Answer: 1.74%

Question: With `CC(C)(C)c1cnnn1-c1ccc([N+](=O)[O-])cc1` as the compound, how does the inhibition read?
Answer: 0.31%

Question: For `Cc1ccc(-c2nc(C3CCCN(S(=O)(=O)c4ccc(Br)s4)C3)no2)cc1` (configuration not stated), which inhibition is on record?
Answer: 0.62%

Question: For `Cc1c(NC(=O)Nc2cccc([N+](=O)[O-])c2)c(=O)n(-c2ccccc2)n1C`, which inhibition is on record?
Answer: -3.53%

Question: Which inhibition does the source give for `O=C(Nc1cccc(Cl)c1)OC1CC2CC1[C@H]1CCCCN1[C@H]2Cc1ccccc1` (some centres not stated) here?
Answer: -0.06%

Question: Which inhibition does the source give for `CC(C)C(C)NC(=O)COc1ncnc2ccccc12` (configuration not stated) here?
Answer: -0.45%

Question: With `O=C(c1ccc(-c2ccccc2)cc1)C1CCCN(C(=O)c2cncs2)C1` (configuration not stated) as the compound, how does the inhibition read?
Answer: -0.34%

Question: With `CCOC(=O)CNC(=O)CSc1ncccc1-c1nc2ccccc2[nH]1` as the compound, how does the inhibition read?
Answer: 0.2%

Question: With `COc1cc2c(cc1OC)/C(=C/C(=O)c1ccc(NC(C)=O)cc1)NCC2` as the compound, how does the inhibition read?
Answer: -0.03%

Question: With `COc1ccc(Cn2cc(CN3[C@@H](CC(C)C)COc4cc(Br)ccc4S3(=O)=O)nn2)cc1` as the compound, how does the inhibition read?
Answer: 0.86%

Question: For `CC[C@]12c3[nH]c4cc(CCC(=O)N(C)C)ccc4c3CCN1C(=O)[C@@H](CC(=O)NCCCN(C)C)C[C@@H]2C(=O)N1CCN(C(=O)c2ccco2)CC1`, which inhibition is on record?
Answer: 3.91% (active)

Question: For `O=C(CSc1nnc2ccccn12)c1ccccc1`, which inhibition is on record?
Answer: 4.08% (active)

Question: Which inhibition does the source give for `CCCNC(=O)C1CC(=O)N(c2ccc(OCC(=O)Nc3cccc(C)c3C)cc2)C1` (configuration not stated) here?
Answer: 0.23%

Question: With `Cc1ccccc1C(=O)N[C@H](C(=O)N1CCC[C@H]1C(=O)NCc1ccccc1)C(C)C` as the compound, how does the inhibition read?
Answer: 0.49%

Question: For `CCOC(=O)c1c(S(=O)(=O)NCC(=O)Nc2ccc(C)cc2)c(C)n(C)c1C`, which inhibition is on record?
Answer: -0.57%

Question: Which inhibition does the source give for `COC(=O)C1C(=O)c2c([nH]c(C(=O)OCCSC)c2C)CC1C` (configuration not stated) here?
Answer: 5.6% (active)

Question: With `CCOC(=O)c1cn[nH]c1NC(=S)Nc1ccccc1` as the compound, how does the inhibition read?
Answer: 4.39% (active)

Question: Which inhibition does the source give for `CC(=O)c1ccc(S(=O)(=O)NCC2CCN(C(=O)C(=O)c3cccs3)CC2)cc1` here?
Answer: -0.63%

Question: Which inhibition does the source give for `C=CCN(C)CC#Cc1ccccc1` here?
Answer: 1.58%

Question: With `COc1ccc(CCC(=O)OCC(=O)Nc2ccc(C)c(S(=O)(=O)N(C)C)c2)cc1` as the compound, how does the inhibition read?
Answer: 1.11%

Question: Which inhibition does the source give for `Clc1ccc(-c2cc(C3CCNCC3)[nH]n2)c(Cl)c1` here?
Answer: -0.17%

Question: Which inhibition does the source give for `CC(CCN1CCC(C(O)(c2ccccc2)c2ccccc2)CC1)Oc1ccc(C(F)(F)F)cc1` (configuration not stated) here?
Answer: -0.91%

Question: With `O=C(CSc1nc2ccccc2s1)NN=Cc1ccc(O)cc1O` as the compound, how does the inhibition read?
Answer: -0.65%

Question: Which inhibition does the source give for `COCCCNC(=O)CN1C(=O)CSc2ccc(S(=O)(=O)N3CCOCC3)cc21` here?
Answer: 0.4%

Question: For `O=C1CCC2(CCC(c3ccc(Cl)cc3)CC2)N1CCO` (configuration not stated), which inhibition is on record?
Answer: -1.36%

Question: With `O=C(NC(=S)Nc1ccc(Cl)cc1Cl)C1CC1` as the compound, how does the inhibition read?
Answer: 5.23% (active)

Question: With `CCc1ccc2nc3sc(C(=O)Nc4nnc(CC)s4)c(N)c3cc2c1` as the compound, how does the inhibition read?
Answer: -0.01%

Question: With `COC(=O)[C@H](C(C)C)N(CCCc1cn(Cc2ccccc2)nn1)S(=O)(=O)c1ccc(F)cc1Br` as the compound, how does the inhibition read?
Answer: -1.67%

Question: For `Cn1nc(C(C)(C)C)c(NC(=O)c2sccc2Cl)c1C(C)(C)C`, which inhibition is on record?
Answer: -0.4%

Question: With `Nc1nc2c(ncn2[C@@H]2O[C@H](CNS(=O)(=O)N3CCc4ccccc4C3)[C@@H](O)[C@H]2O)c(=O)[nH]1` as the compound, how does the inhibition read?
Answer: -0.84%

Question: For `Cc1cc(Br)cn2c(Cc3ccccc3C(F)(F)F)c(-c3ccc(C#N)cc3)nc12`, which inhibition is on record?
Answer: -0.14%

Question: With `N/C(=N\OC(=O)CC1CCCCC1)c1ccccc1` as the compound, how does the inhibition read?
Answer: -0.16%

Question: For `Cc1c(C=O)c2ccccc2n1CC(=O)O`, which inhibition is on record?
Answer: 3.62% (active)

Question: Which inhibition does the source give for `COC(=O)c1ccc(NC(=S)NN2CCOCC2)cc1` here?
Answer: 1.02%

Question: For `COc1cccc(NS(=O)(=O)c2ccc(-c3coc(C)n3)cc2)c1`, which inhibition is on record?
Answer: -0.43%

Question: For `COc1cc(C2c3cc4c(cc3C(O)C3COC(=O)C23)OCO4)cc(OC)c1OC` (configuration not stated), which inhibition is on record?
Answer: 7.49% (active)

Question: For `O=C(N[C@H](C(=O)N1CCC[C@H]1C(=O)NCCc1ccccc1Cl)c1ccccc1)c1ccccc1`, which inhibition is on record?
Answer: -0.28%

Question: With `CCCOP(=O)(c1ccc(N(C)C)cc1)C(O)c1cc(OC)c(OC)c(OC)c1` (configuration not stated) as the compound, how does the inhibition read?
Answer: 0.1%

Question: With `COc1ccc(/C(N)=N/OC(=O)Oc2ccccc2)cc1` as the compound, how does the inhibition read?
Answer: -0.74%

Question: For `O=c1c(-c2ccccc2)coc2cc(O)ccc12`, which inhibition is on record?
Answer: 3.75% (active)

Question: With `CN1CCCc2nc(-c3ccccc3)ccc21` as the compound, how does the inhibition read?
Answer: 1.43%

Question: Which inhibition does the source give for `O=C(O)C1C2C=CC(O2)C1C(=O)Nc1ccccn1` (configuration not stated) here?
Answer: 0.46%

Question: For `CCOc1cc(C(=O)Nc2ccc(S(=O)(=O)Nc3cnc4ccccc4n3)cc2)cc(OCC)c1OCC`, which inhibition is on record?
Answer: -0.22%

Question: For `NS(=O)(=O)c1ccc2nc(NC(=O)C3=COCCO3)sc2c1`, which inhibition is on record?
Answer: 9.6% (active)

Question: Which inhibition does the source give for `Cc1ccc(-c2nc3ccc(Cl)cn3c2Cc2ccccc2)cc1` here?
Answer: 4.09% (active)

Question: Which inhibition does the source give for `CCOc1ccccc1NC(=O)CCc1nnc2ccc(NCc3ccco3)nn12` here?
Answer: -0.55%

Question: Which inhibition does the source give for `Cc1c(C(=O)NC2CCCCC2)oc2ccccc12` here?
Answer: 0.4%

Question: Which inhibition does the source give for `CCOc1ccc(NS(=O)(=O)c2ccc(C(=O)NCC(c3ccccc3OC)N3CCCC3)cc2)cc1` (configuration not stated) here?
Answer: 1.1%

Question: With `CC(c1nnc(SCC(=O)Nc2sccc2C#N)n1-c1ccc(Cl)cc1)N(C)C` (configuration not stated) as the compound, how does the inhibition read?
Answer: 0.06%

Question: For `COc1ccc(-n2c(SCC(=O)Nc3ccc(C)c(Cl)c3)nc3ccccc3c2=O)cc1`, which inhibition is on record?
Answer: -1.67%

Question: Which inhibition does the source give for `O=C(NCC1(N2CCCCC2)CCCCC1)c1cccc(S(=O)(=O)Nc2ccccc2Cl)c1` here?
Answer: 3.28%

Question: For `CCOC(=O)c1c(S(=O)(=O)Nc2ccc(CN3CCC(C)CC3)cc2)c(C)n(C)c1C`, which inhibition is on record?
Answer: 5.11% (active)

Question: For `O=C(Nc1ccc(S(=O)(=O)N2CCCCC2)cc1)c1cnccn1`, which inhibition is on record?
Answer: 0.17%

Question: For `Cc1ccc(C2=CCN(C)C(=O)N2c2ccc(Cl)cc2)cc1`, which inhibition is on record?
Answer: -0.53%

Question: Which inhibition does the source give for `COc1cc(NC(=O)c2ccc(-c3csc(C)n3)cc2)c(OC)cc1Cl` here?
Answer: 0.05%

Question: For `Clc1ccc(Nc2nc(-c3cccs3)cs2)nc1`, which inhibition is on record?
Answer: 5.93% (active)

Question: With `CC(C)Cc1cc(C(=O)NCCc2ccccc2)no1` as the compound, how does the inhibition read?
Answer: 4.87% (active)

Question: For `CN1CCN(NC(=O)c2ccc(S(=O)(=O)N3CCCCCC3)cc2)CC1`, which inhibition is on record?
Answer: -0.23%

Question: Which inhibition does the source give for `CCOc1ccc(-n2c(SCC(=O)Nc3cc(C)c(NC(=O)c4ccccc4)cc3OC)nnc2-c2cccs2)cc1` here?
Answer: -3.08%

Question: For `CN1OC[C@@H]2CN[C@H](c3ccc(-c4ccccc4)cc3)C[C@@H]21`, which inhibition is on record?
Answer: 5.45% (active)

Question: Which inhibition does the source give for `Nn1c(SCC(=O)Nc2ccc(S(N)(=O)=O)cc2)nnc1-c1n[nH]c2c1CCC2` here?
Answer: 0.11%

Question: Which inhibition does the source give for `O=C(CCc1ccccc1)Nc1ccc(NC(=O)C2CC2)nc1` here?
Answer: -0.05%

Question: Which inhibition does the source give for `O=C(c1ccccc1)c1ccc(-c2ccccc2C(=O)NC2CCCCN(Cc3ccc(Cl)cc3)C2=O)cc1` (configuration not stated) here?
Answer: -0.77%

Question: Which inhibition does the source give for `Cn1c(SCC(=O)Nc2cccc(NC(=O)c3cccs3)c2)nnc1-c1ccncc1` here?
Answer: -0.42%

Question: Which inhibition does the source give for `CCOC(=O)c1c(NC(=S)SC)sc(C(=O)N2CCc3ccccc3C2)c1C` here?
Answer: 0.68%

Question: For `CCOC(=O)c1cccnc1NC(=O)c1ccncc1`, which inhibition is on record?
Answer: 0.42%

Question: Which inhibition does the source give for `COc1ccc(CSc2nnc(-c3cccc(C)c3)n2C)cc1` here?
Answer: -0.99%

Question: With `COc1ccc(-c2cc(-c3nnc(SCc4ccc([N+](=O)[O-])cc4)n3N)[nH]n2)cc1` as the compound, how does the inhibition read?
Answer: -1.87%

Question: For `CCOC(=O)c1ccc(NC(=O)c2ccc(NC(=O)C3CCCO3)cc2)cc1` (configuration not stated), which inhibition is on record?
Answer: -1.16%

Question: Which inhibition does the source give for `CCCCCCNC(=O)O[C@]12C[C@@H](C(=O)OC)[C@@H](C(=O)OC)C[C@@]1(O)CN(S(=O)(=O)c1ccc(C)cc1)C2` here?
Answer: -0.86%

Question: For `Nc1nc2c(ncn2[C@@H]2O[C@H](C(=O)N[C@H](Cc3ccccc3)C(=O)NCC3CCCCC3)[C@@H](O)[C@H]2O)c(=O)[nH]1`, which inhibition is on record?
Answer: 1.02%

Question: Which inhibition does the source give for `CCOC(=O)[C@@]12CN(C(=O)OC(C)(C)C)CC=C1N(Cc1ccc(OC)cc1)C(=O)[C@H]2CC(=O)NCc1ccc(OC)c(OC)c1` here?
Answer: -0.16%
